Compound activity from PubChem BioAssay.
G9a block: inhibitors of human histone lysine methyltransferase G9a. Q96KQ7. G9a H3K9 monomethylation, AlphaScreen, 2 h. Potency, µM (series often up to 102 µM), for the others: at the highest dose activity, negative = inhibition, actives largely listed as inhibitors. hit rate 8.8% among 350,000. AID 504332; note: % is set by controls: 0 for no effect and ±100 for the full control effect; nearly all actives have a fitted effect of over 75% in size
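Enzyme 20 nM + cpd, 15 min RT; add b-H3K9 pep 500 nM / SAM 20 uM; 2 h RT; anti-H3K9me1 Ab 0.5 ug/mL + SA donor / anti-rabbit acceptor beads 20 ug/mL each, 10 min; AlphaScreen read.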
HP1b chromo inh: HP1-beta chromodomain-methylated histone interaction inhibition | AlphaScreen HP1-beta / biotin-H3K9me3 peptide binding | P83916 | Potency, µM (titrated, usually from 114 µM), inactives show top-dose activity change, negative = inhibition, hits mostly inhibitors | hit rate 0.56% among 390,000; note: nearly all actives have a fitted effect of over 70% in size
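Compound inhibition of the preformed complex between 50 nM HP1-beta and 50 nM biotinylated H3K9me3 peptide was read by AlphaScreen. Buffer was PBS pH 7.4 with 0.01% Tween-20. Incubations ran 30 min at room temperature, with 10 ug/mL donor/acceptor beads.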
Sfp PPTase inh: inhibitors of Bacillus subtilis Sfp phosphopantetheinyl transferase | Q9F4F7 | Biochemical Sfp PPTase activity, qHTS | Potency, µM, for the others: largest response in the series, negative = inhibition, most hits filed as inhibitors | hit rate 3.5% among 310,000;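 note: the enzyme is Sfp with the accession as filed and its product quenches rhodamine fluorescence; 0% = enzyme reaction without inhibitor and -100% = no enzyme wells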
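After 15 min at room temperature with compound, 15 nM Sfp received 5 uM rhodamine-CoA plus 12.5 uM BHQ-2-ybbR (50 mM Hepes pH 7.6, 10 mM MgCl2). Rate came from the fluorescence difference over 30 min, ex 525/em 598 nm.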
JMJD2A Tudor inh: inhibitors of human JMJD2A Tudor domain. O75164. AlphaScreen JMJD2A-Tudor / H3K4me3 peptide binding. Potency, µM (doses to about 114 µM), for inactives: at the top dose activity change, negative = inhibition, hits mostly inhibitors. hit rate 4.4% among 390,000; note: % is set by controls: 0 for no effect and ±100 for the full control effect; nearly all actives have a fitted effect of over 50% in size
Target sequence (O75164 whole entry, looked up, the tested form may be a part): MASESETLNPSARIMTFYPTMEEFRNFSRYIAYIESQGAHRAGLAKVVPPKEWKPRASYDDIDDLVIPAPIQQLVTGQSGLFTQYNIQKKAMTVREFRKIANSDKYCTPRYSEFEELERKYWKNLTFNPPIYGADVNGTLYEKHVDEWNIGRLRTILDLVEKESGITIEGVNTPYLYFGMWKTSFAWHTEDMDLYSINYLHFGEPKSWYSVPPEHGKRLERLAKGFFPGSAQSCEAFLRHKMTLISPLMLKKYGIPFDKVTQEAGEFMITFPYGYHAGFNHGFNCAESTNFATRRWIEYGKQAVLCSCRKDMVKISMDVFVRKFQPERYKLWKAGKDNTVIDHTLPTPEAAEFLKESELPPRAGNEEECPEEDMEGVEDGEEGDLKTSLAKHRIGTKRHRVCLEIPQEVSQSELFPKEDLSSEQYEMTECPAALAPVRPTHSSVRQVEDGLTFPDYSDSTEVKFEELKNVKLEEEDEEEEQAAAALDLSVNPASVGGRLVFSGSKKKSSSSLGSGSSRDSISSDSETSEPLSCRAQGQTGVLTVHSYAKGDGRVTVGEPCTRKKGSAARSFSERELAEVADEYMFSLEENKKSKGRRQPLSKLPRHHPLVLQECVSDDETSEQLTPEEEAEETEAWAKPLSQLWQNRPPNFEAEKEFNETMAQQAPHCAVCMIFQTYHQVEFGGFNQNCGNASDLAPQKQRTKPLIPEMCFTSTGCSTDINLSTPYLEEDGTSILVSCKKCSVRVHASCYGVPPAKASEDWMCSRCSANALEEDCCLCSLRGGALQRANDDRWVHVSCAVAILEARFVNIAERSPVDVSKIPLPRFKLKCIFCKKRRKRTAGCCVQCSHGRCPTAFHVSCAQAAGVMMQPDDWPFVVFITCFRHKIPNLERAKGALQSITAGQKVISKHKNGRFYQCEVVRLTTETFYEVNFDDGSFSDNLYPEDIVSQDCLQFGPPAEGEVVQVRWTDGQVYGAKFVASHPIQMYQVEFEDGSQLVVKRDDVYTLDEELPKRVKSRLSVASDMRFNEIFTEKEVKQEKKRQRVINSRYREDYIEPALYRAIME
L3MBTL1 block: blocks human L3MBTL1; Q9Y468; AlphaScreen L3MBTL1–H3K9me1 peptide binding; Potency, µM (series often up to 57.1 µM), for the others: at the top dose activity, negative = inhibition, hits mostly inhibitors; hit rate 0.66% among 230,000; AID 485360; note: % is set by controls: 0 for no effect and ±100 for the full control effect; nearly all actives have a fitted effect of over 60% in size
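AlphaScreen proximity signal between nickel-chelate acceptor and streptavidin donor beads (final 10 ug/mL) reports binding of 50 nM L3MBTL1 to 75 nM biotin-H3 K9me1 peptide; complex incubated with compounds 30 min at room temperature; cefsulodin titration as control.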
BAZ2B block: blocks human BAZ2B; Q9UIF8; AlphaScreen BAZ2B-H3K14Ac peptide displacement; Potency, µM (highest dose often 114 µM), for inactives: at the highest dose activity change, negative = inhibition, hits mostly inhibitors; hit rate 4.4% among 360,000; AID 504333; note: % is set by controls: 0 for no effect and ±100 for the full control effect; nearly all actives have a fitted effect of over 60% in size
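AlphaScreen displacement: compounds (up to 110uM) incubated 30 min at room temperature with a preformed 50 nM BAZ2B/50 nM biotinylated H3K14Ac peptide complex in PBS pH 7.4 with Tween-20. Donor and acceptor beads at 10 ug/mL final added, 20 min light-protected before reading.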
* hit, by the source's call; ? = inconclusive; . = no result given; ! = a repeat was not active; [ ] = remark or other dose. Only some compounds are listed: those with a hit (about 12% of all), similar ones and a draw of the others. Calls come from the whole dose curve; as a rule, active = well fitted curve in the direction sought with a large enough effect; inconclusive = small, poorly fitted or top-dose-only effect, or another doubt; inactive = no such curve, though single readings can be large; an effect the other way counts as inactive or inconclusive. Potency is the fitted concentration of half-maximal effect.

SMILES	G9a block	HP1b chromo inh	Sfp PPTase inh	JMJD2A Tudor inh	L3MBTL1 block	BAZ2B block
Cc1cc(C)c(N(Cc2ccccc2)S(=O)(=O)c2ccc(OCCNC(=O)c3cc4ccccc4o3)cc2)c(C(=O)NO)c1	.	.	30%	.	.	.
CCN(CC)c1cc(C)c2cc(NC(=O)/C=C/c3ccccc3OC(C)C)ccc2n1	-24%[59 µM]	24%	.	-9%	.	-1%
Cc1ccc(NC(=S)NNC(=S)NCc2ccccc2)cc1	?	-9%	56µM*	?	-6%	-23%
CCOC(=O)CCC(=O)NCc1ccc2c(c1)cc(C)n2C	8%[0.0925 µM]	28%	79µM*	-19%	-4%	-15%
CCCCc1nc2c(c3c1C[C@H](C)OC3)CN(S(=O)(=O)CCCC)CC2	.	.	-4%	.	.	.
CCc1nnc(NC(=O)c2ccccc2NC(=O)C2CCN(C(=O)c3ccco3)CC2)s1	.	15%	.	-17%	.	.
Cc1nc2ccc(S(=O)(=O)N3CCN(S(=O)(=O)c4c(F)cccc4F)CC3)cc2s1	.	.	.	-21%	.	.
CN(CCOc1ccccc1)CC(=O)Nc1ccc(Cl)cc1[N+](=O)[O-]	3.5µM*	25µM*	50µM*	0.79µM*	-22%	13µM*
CCOc1ccc(NC2SC(=O)N(Cc3ccccc3)C2=O)cc1 (centres undefined)	11µM*	-20%	.	?	.	?
CC[C@H](C)[C@H](NC(=O)[C@H](C)NC(=O)CNC(=O)[C@H](CCCN=C(N)N)NC(=O)[C@H](C)NC(=O)[C@H](CC(C)C)NC(=O)[C@H](CCC(=O)O)NC(=O)[C@H](CC(C)C)NC(=O)[C@H](C)NC(=O)[C@@H](N)CCC(=O)O)C(=O)N[C@@H](Cc1ccccc1)C(=O)N[C@@H](CCC(N)=O)C(=O)N[C@@H](C)C(=O)O	.	.	7%	.	.	.
Cc1cccc(N2CCN(C(=O)C3CCN(C(=O)c4cc5sccc5n4C)CC3)CC2)c1C	?	-21%	.	?	.	22µM*
COC(=O)c1ccc(-n2c(CCC(=O)O)ccc2-c2ccc(C)cc2)cc1	14µM*!	13%	5%	?	.	45µM*
O=C1C(O)=C(O)C(=O)c2ccccc21	.	?	.	56µM*	.	.
Cc1cccc(N2CCN(S(=O)(=O)c3ccc(F)c(C(=O)Nc4ccc(C(C)C)cc4)c3)CC2)c1C	6%[59 µM]	-8%	.	-22%	.	0%
COc1ccc(NC(=O)CSC2CCCCC2)cc1	-45%[12.7 µM]	30%	-3%	-10%	5%	8%
CCCCCCOc1ccc(N2C(=O)CC(SCCN)C2=O)cc1 (centres undefined)	?	54%	-13%	-21%	1%	-31%
CCOc1cc(CNCc2ccccc2)ccc1OCc1ccc(Cl)cc1	-13%[2.33 µM]	72%	-27%	0%	.	13%
COc1cc(OC)c2ccc(=O)oc2c1C(CCN1CCCC1)c1ccc(N(C)C)cc1 (centres undefined)	-9%[59 µM]	-22%	11%	56µM*	.	40µM*
CCN(CC)c1ccc(/C=N/NS(=O)(=O)c2ccc(C)c([N+](=O)[O-])c2)cc1	40µM*	?	-5%	35µM*	-10%	?
CSCC[C@H](NC(=O)C1CCN(S(=O)(=O)c2ccc(C)cc2)CC1)C(=O)NC1CCS(=O)(=O)C1 (some centres undefined)	56µM*	23%	1%	-14%	-9%	-4%
CCOC(=O)c1c(NC(=O)CSc2ncn[nH]2)sc(C(=O)N(C)C)c1C	50µM*	12%	.	-6%	7%	8%
COc1cccc(CNC(=O)CN2N=C(c3ccc(C)cc3)CCC2=O)c1	-15%[59 µM]	-1%	.	-22%	.	-31%
Cc1ccccc1CN1C(=O)c2ccccc2S(=O)c2ccc(C(=O)NCc3ccccc3)cc21 (centres undefined)	-4%[59 µM]	23%	.	-18%	.	1%
CCCNC(=O)Nc1cc(C(=O)NCc2cccc(OCC)c2)ccc1N1CCCC1	4%[59 µM]	-2%	.	-16%	.	-29%
C=CCOc1c(Br)cc(/C=C2/C(=O)ON=C2C)cc1OC	32µM*	12%	?	20µM*	.	?
SMILES	G9a block	HP1b chromo inh	Sfp PPTase inh	JMJD2A Tudor inh	L3MBTL1 block	BAZ2B block
COc1ccc(NC(=O)CSc2ccc(-c3ccco3)nn2)cc1	.	4%	32µM*	-29%	.	-37%
CCOc1ccccc1-n1c(SCC(N)=O)nnc1-c1cccnc1	?	29%	-1%	8%	-13%[11.4 µM]	10%
CCc1cccc(C)c1NC(=O)c1cc2ccccc2o1	5%[59 µM]	42%	.	-13%	.	12%
CC(C)(C)NC(=O)C(c1ccc(F)cc1)N(CCc1ccccc1)C(=O)c1ccn[nH]1 (centres undefined)	25%[12.7 µM]	-17%	9%	28µM*	12%	-18%
Cc1cc(O)c(C=Nc2ccc(N3CCOCC3)cc2)c(C)c1Cl	8.9µM*	0%	-13%	-16%	3%	?
COc1cc(/C=C2/C(=O)N(c3ccc(C)c(C)c3)N=C2C)cc([N+](=O)[O-])c1O	2%[0.501 µM]	?	-4%	45µM*	-2%[2.29 µM]	40µM*
O=[N+]([O-])c1ccc(/C([O-])=C(/C(=S)Nc2ccccc2F)[n+]2ccccc2)cc1	50µM*	-6%[57 µM]	-16%	-26%	-5%	-35%
COc1cc(C(=O)O)nc(OC)n1	?	-6%	-27%	2.8µM*	.	71µM*
O=C(NCc1ccco1)c1cc(NS(=O)(=O)c2cccc([N+](=O)[O-])c2)ccc1O	50µM*	-24%	8%	-36%	-4%	?
CC(/C=N/NC(=O)Cn1cnc2c1c(=O)n(C)c(=O)n2C)=C\c1ccco1	.	27%	40µM*	-13%	7%	3%
CCOc1ccccc1Nc1sc(C(=O)c2ccccc2)c(N)c1C(=O)NCCc1ccccc1	?	34%	.	-34%	.	-2%
COc1ccc(N2C(=O)c3ccccc3NC2c2ccc(OC)c(COc3ccc(NC(C)=O)cc3)c2)cc1 (centres undefined)	.	-6%[57 µM]	.	-5%[57.1 µM]	.	.
CCc1nnc(NC(=O)COc2ccc3c(c2)OCO3)s1	45µM*	-30%	-29%	-8%	.	4%
Cc1ccc(NC(=O)CCNS(=O)(=O)c2ccc3[nH]c(=O)oc3c2)cc1N(C)C	15%	30%	25%	-1%	.	-26%
CC(C)(C)c1ccc(S(=O)(=O)NC(Cc2ccccc2)C(=O)O)cc1 (centres undefined)	79µM*	?	?	-12%	.	-34%
CCOC(=O)C1=C(N)Oc2cc(O)ccc2C1c1ccc([N+](=O)[O-])cc1 (centres undefined)	40µM*	-19%	25µM*	50µM*	-8%	?
COc1ccccc1NC(=O)CCc1nc2ccccc2s1	1%	1%	19%	20µM*	-4%	-12%
COc1cccc(Cn2c(CNS(=O)(=O)c3ccc(C(C)(C)C)cc3)nc3cccnc32)c1	-3%[59 µM]	31%[57 µM]	.	-21%	.	-2%
O=C(C1CC1)N1CCN(Cc2ccccc2)CC1	.	16%	.	-17%	.	.
Cc1cccc(NC(=O)CCS(=O)(=O)c2cc3c(cc2Cl)NC(=O)CO3)c1	17%	13%	26%	16µM*	.	-14%
